The record followed here is publication PMC7862700, “An all-to-all approach to the identification of sequence-specific readers for epigenetic DNA modifications on cytosine”.

Common to all, as to experiment: DAPPL (digital affinity profiling via proximity ligation, sequencing); 10 mM Tris-HCl pH 7.5, 50 mM NaCl, 1 mM DTT, 4% glycerol, room temperature, 30 min; GST-TFs on glutathione beads, 16-mer random dsDNA library, 0.1% formaldehyde crosslink after washing; high values mean tight binding
In one test the target is T1, FEV (Homo sapiens, UniProt Q99581 1-238).
T1 sequence: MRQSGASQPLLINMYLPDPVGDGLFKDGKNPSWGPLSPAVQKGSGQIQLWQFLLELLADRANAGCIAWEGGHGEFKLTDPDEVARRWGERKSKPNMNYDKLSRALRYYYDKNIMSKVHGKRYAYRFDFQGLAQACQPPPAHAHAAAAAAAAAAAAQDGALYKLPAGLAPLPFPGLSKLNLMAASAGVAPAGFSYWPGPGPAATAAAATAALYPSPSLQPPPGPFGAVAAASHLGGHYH
As to conditions: protein: recombinant; tags: N-terminal GST; dsDNA, one strand shown. In short, it runs like this:
(§1)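 Binding signal is each hexamer's read frequency for a factor divided by its frequency in the tag-only sample. The factors were GST-fused human transcription factors from yeast, captured on glutathione beads, DNA-barcoded and pooled with that sample. Pools were incubated with 200 nmole of a random double-stranded 16-mer DNA library in Tris/NaCl/DTT/glycerol buffer at room temperature for 30 min, then washed, crosslinked with 0.1% formaldehyde, proximity-ligated with BsaI/T4 ligase (1 h, 37 °C), PCR-amplified and sequenced on an Illumina NextSeq500.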

Another test addresses ETV5 (Homo sapiens, UniProt P41161 1-510). As to conditions: protein: recombinant; tags: N-terminal GST; dsDNA, one strand shown. The essentials:
as §1

Another test deals with HSF1 (Homo sapiens, UniProt Q00613 1-529). As to conditions: protein: recombinant; tags: N-terminal GST; chain copies: 3; dsDNA, one strand shown. The essentials: as §1
HSF1, sequence (Q00613 whole entry): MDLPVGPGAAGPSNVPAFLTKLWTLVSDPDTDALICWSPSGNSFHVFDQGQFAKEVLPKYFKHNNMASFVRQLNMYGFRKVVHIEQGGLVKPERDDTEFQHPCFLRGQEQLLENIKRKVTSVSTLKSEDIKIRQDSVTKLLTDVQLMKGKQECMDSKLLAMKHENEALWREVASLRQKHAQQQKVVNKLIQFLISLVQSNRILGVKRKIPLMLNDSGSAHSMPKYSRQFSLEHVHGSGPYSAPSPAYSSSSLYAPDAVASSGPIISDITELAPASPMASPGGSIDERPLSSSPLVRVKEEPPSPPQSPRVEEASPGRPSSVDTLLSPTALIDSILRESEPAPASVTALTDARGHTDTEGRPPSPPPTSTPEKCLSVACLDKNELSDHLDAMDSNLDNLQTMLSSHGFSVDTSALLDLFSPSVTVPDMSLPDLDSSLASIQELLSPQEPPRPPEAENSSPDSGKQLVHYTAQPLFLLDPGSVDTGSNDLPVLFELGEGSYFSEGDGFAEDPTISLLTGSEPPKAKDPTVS
The target in the next test is T2, SPIC (Homo sapiens, UniProt Q8N5J4 1-248).
T2 sequence: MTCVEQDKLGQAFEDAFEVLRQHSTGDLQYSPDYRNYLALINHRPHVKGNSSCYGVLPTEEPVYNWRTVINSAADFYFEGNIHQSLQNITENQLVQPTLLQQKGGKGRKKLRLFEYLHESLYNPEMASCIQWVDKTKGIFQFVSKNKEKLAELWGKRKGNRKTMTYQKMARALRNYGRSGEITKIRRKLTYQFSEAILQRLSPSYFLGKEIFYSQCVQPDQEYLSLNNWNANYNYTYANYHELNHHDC
To be noted: protein: recombinant; tags: N-terminal GST; dsDNA, one strand shown. In short, it runs like this:
as §1

A further test concerns the target ELF4 (Homo sapiens, UniProt Q99607 1-663). As to conditions: protein: recombinant; tags: N-terminal GST; dsDNA, one strand shown. The essentials: as §1
The next test deals with T3, ELK4 (Homo sapiens, UniProt P28324-2 1-405).
T3 sequence: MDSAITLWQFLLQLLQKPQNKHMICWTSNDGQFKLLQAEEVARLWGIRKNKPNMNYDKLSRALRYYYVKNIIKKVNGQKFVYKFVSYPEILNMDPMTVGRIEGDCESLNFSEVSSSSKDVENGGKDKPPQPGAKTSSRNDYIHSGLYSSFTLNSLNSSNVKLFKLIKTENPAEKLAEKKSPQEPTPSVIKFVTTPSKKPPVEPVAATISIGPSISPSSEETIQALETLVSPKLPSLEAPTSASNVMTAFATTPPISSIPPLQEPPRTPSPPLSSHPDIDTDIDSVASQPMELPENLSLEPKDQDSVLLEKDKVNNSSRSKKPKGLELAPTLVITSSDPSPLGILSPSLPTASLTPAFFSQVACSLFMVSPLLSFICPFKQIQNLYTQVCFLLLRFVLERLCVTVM
As to conditions: protein: recombinant; tags: N-terminal GST; dsDNA, one strand shown. In short, it runs like this: as §1

A further test concerns the target T4, ELF3 (Homo sapiens, UniProt P78545 1-371).
T4 sequence: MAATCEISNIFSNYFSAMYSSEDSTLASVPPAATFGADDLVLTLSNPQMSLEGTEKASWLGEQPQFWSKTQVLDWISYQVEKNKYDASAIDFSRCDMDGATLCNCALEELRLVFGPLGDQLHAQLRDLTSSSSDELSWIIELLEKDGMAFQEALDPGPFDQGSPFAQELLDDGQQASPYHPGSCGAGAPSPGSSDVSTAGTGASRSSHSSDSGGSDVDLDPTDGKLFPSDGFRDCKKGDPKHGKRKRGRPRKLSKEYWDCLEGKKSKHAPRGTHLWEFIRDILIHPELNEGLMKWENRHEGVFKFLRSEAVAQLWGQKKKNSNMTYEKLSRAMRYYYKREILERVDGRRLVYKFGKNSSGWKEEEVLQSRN
As to conditions: protein: recombinant; tags: N-terminal GST; dsDNA, one strand shown. In short, it runs like this:
as §1

In a further test the target is CRX (Homo sapiens, UniProt O43186 1-299). To be noted: protein: recombinant; tags: N-terminal GST; dsDNA, one strand shown. In short, it runs like this: as §1
CRX, sequence (O43186 whole entry): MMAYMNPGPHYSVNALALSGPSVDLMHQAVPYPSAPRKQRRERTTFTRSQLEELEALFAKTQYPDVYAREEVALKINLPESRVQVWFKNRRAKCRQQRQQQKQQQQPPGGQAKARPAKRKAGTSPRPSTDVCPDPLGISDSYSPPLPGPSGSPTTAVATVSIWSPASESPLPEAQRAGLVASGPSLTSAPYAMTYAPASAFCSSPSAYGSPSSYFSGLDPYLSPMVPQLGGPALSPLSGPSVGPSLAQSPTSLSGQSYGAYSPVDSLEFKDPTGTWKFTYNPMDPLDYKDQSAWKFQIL
The next test deals with ETV1 (Homo sapiens, UniProt P50549 1-477). To be noted: protein: recombinant; tags: N-terminal GST; dsDNA, one strand shown. In short, it runs like this:
as §1

ELF4, sequence (Q99607 whole entry): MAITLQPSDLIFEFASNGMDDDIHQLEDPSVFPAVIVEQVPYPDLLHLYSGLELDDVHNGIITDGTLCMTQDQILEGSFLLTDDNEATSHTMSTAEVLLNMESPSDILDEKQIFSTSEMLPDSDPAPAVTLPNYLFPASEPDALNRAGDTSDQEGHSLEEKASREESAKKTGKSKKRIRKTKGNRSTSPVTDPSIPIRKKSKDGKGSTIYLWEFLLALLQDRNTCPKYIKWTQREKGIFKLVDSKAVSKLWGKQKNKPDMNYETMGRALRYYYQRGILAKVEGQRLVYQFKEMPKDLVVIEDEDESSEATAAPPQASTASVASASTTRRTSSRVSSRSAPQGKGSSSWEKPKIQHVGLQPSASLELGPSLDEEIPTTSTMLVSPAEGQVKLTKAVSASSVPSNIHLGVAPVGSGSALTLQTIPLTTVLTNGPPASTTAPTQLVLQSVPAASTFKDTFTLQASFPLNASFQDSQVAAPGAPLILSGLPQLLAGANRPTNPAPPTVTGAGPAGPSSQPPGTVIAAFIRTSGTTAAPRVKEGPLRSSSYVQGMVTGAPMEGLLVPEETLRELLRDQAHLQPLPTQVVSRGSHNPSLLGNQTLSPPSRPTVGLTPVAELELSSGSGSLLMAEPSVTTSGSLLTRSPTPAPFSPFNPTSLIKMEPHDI
ETV5, sequence (P41161 whole entry): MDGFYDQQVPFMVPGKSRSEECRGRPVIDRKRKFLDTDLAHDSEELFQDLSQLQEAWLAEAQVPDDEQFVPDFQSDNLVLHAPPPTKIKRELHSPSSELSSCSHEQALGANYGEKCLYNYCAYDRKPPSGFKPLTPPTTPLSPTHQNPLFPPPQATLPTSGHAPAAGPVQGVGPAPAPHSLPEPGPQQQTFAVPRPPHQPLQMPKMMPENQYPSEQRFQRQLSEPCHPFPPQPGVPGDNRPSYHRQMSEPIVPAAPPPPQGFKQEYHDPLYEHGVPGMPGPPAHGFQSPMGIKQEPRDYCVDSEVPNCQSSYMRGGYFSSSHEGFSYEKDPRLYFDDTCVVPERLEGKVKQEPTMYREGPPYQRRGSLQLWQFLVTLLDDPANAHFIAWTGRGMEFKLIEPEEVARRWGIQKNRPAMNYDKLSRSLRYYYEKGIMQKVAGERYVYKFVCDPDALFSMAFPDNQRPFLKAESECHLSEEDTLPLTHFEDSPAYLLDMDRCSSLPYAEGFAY
ETV1, sequence (P50549 whole entry): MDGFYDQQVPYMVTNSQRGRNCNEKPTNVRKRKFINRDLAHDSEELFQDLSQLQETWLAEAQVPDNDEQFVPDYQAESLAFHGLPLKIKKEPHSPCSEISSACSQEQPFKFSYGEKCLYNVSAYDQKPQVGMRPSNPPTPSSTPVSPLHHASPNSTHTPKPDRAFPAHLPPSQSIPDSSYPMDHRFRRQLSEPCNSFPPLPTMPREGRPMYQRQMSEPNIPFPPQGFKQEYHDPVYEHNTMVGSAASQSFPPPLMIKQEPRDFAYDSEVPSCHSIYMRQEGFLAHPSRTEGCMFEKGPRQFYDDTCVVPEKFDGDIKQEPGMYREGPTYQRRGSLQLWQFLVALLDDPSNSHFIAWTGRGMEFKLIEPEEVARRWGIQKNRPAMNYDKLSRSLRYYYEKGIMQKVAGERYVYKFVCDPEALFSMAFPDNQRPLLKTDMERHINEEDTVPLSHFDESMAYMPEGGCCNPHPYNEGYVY

AACGTT: the binding signal with FEV was 1.08 fold enrichment (6-mer frequency, TF over GST control); with ETV5 it was 1.07 fold enrichment (6-mer frequency, TF over GST control); with HSF1, 1.32 fold enrichment (6-mer frequency, TF over GST control); with SPIC it was 1.23 fold enrichment (6-mer frequency, TF over GST control); in the test with ELF4, 1.14 fold enrichment (6-mer frequency, TF over GST control); with ELK4 it was 1.02 fold enrichment (6-mer frequency, TF over GST control). The binding signal with ELF3 is 1.05 fold enrichment (6-mer frequency, TF over GST control); with CRX, 1.02 fold enrichment (6-mer frequency, TF over GST control); with ETV1 it was 1.1 fold enrichment (6-mer frequency, TF over GST control).

Regarding TGGTTA, the binding signal is 1.05 fold enrichment (6-mer frequency, TF over GST control) in the test with FEV; 1.03 fold enrichment (6-mer frequency, TF over GST control) in the test with ETV5; 1.03 fold enrichment (6-mer frequency, TF over GST control) with HSF1; 1.25 fold enrichment (6-mer frequency, TF over GST control) in the test with SPIC; 1.02 fold enrichment (6-mer frequency, TF over GST control) with ELF4; 1.06 fold enrichment (6-mer frequency, TF over GST control) with ELK4. The binding signal with ELF3 is 1.16 fold enrichment (6-mer frequency, TF over GST control); in the test with CRX it was 1.15 fold enrichment (6-mer frequency, TF over GST control); with ETV1, 1.01 fold enrichment (6-mer frequency, TF over GST control).

As for AAGGTT, the binding signal with FEV is 1.02 fold enrichment (6-mer frequency, TF over GST control); with ETV5 it was 1.01 fold enrichment (6-mer frequency, TF over GST control); in the test with HSF1, 1.27 fold enrichment (6-mer frequency, TF over GST control); with SPIC it was 1.03 fold enrichment (6-mer frequency, TF over GST control); in the test with ELF4 it was 1.09 fold enrichment (6-mer frequency, TF over GST control); in the test with ELK4, 1.12 fold enrichment (6-mer frequency, TF over GST control). In addition, the binding signal in the test with ELF3 is 1.35 fold enrichment (6-mer frequency, TF over GST control); with CRX, 1.17 fold enrichment (6-mer frequency, TF over GST control); in the test with ETV1, 1.07 fold enrichment (6-mer frequency, TF over GST control).

Consider AAGCGC, for which the binding signal with FEV was 1.14 fold enrichment (6-mer frequency, TF over GST control); with ETV5, 1.09 fold enrichment (6-mer frequency, TF over GST control); with HSF1 it was 1.08 fold enrichment (6-mer frequency, TF over GST control); with SPIC, 1.14 fold enrichment (6-mer frequency, TF over GST control); in the test with ELF4 it was 1.12 fold enrichment (6-mer frequency, TF over GST control); with ELK4, 1.2 fold enrichment (6-mer frequency, TF over GST control). Besides, the binding signal was 1.16 fold enrichment (6-mer frequency, TF over GST control) with ELF3; 1.27 fold enrichment (6-mer frequency, TF over GST control) with CRX; 1.09 fold enrichment (6-mer frequency, TF over GST control) in the test with ETV1.

Consider ACTAAG, for which the binding signal is 1.02 fold enrichment (6-mer frequency, TF over GST control) with FEV; 1.04 fold enrichment (6-mer frequency, TF over GST control) with ETV5; 1.32 fold enrichment (6-mer frequency, TF over GST control) with HSF1; 1.19 fold enrichment (6-mer frequency, TF over GST control) with SPIC; 1.1 fold enrichment (6-mer frequency, TF over GST control) with ELF4; 1.02 fold enrichment (6-mer frequency, TF over GST control) with ELK4. Besides, the binding signal with ELF3 is 1.11 fold enrichment (6-mer frequency, TF over GST control); with CRX, 1.76 fold enrichment (6-mer frequency, TF over GST control); in the test with ETV1 it was 1.15 fold enrichment (6-mer frequency, TF over GST control).

Consider TCCCGA, for which the binding signal with FEV was 1.31 fold enrichment (6-mer frequency, TF over GST control); with ETV5 it was 1.37 fold enrichment (6-mer frequency, TF over GST control); in the test with HSF1, 2.34 fold enrichment (6-mer frequency, TF over GST control); with SPIC, 1.36 fold enrichment (6-mer frequency, TF over GST control); with ELF4 it was 1.25 fold enrichment (6-mer frequency, TF over GST control); in the test with ELK4, 1.42 fold enrichment (6-mer frequency, TF over GST control). The binding signal in the test with ELF3 was 1.26 fold enrichment (6-mer frequency, TF over GST control); in the test with CRX it was 1.59 fold enrichment (6-mer frequency, TF over GST control); with ETV1, 1.29 fold enrichment (6-mer frequency, TF over GST control).

Consider TAGCGA, for which the binding signal was 1.08 fold enrichment (6-mer frequency, TF over GST control) with ETV5; 1.22 fold enrichment (6-mer frequency, TF over GST control) in the test with HSF1; 1.08 fold enrichment (6-mer frequency, TF over GST control) in the test with SPIC; 1.04 fold enrichment (6-mer frequency, TF over GST control) with ELF4; 1.05 fold enrichment (6-mer frequency, TF over GST control) in the test with ELK4; 1.2 fold enrichment (6-mer frequency, TF over GST control) with ELF3. The binding signal in the test with CRX was 1.24 fold enrichment (6-mer frequency, TF over GST control); with ETV1 it was 1.07 fold enrichment (6-mer frequency, TF over GST control).
